In PMC7862700, “An all-to-all approach to the identification of sequence-specific readers for epigenetic DNA modifications on cytosine”:

Assays:
Assay in all cases: DAPPL (digital affinity profiling via proximity ligation, sequencing); 10 mM Tris-HCl pH 7.5, 50 mM NaCl, 1 mM DTT, 4% glycerol, room temperature, 30 min; GST-TFs on glutathione beads, 16-mer random dsDNA library, 0.1% formaldehyde crosslink after washing; high values mean tight binding
FLI1 = molecular target: T1, FLI1 (Homo sapiens, UniProt Q01543 1-452); settings: protein: recombinant; tags: N-terminal GST; dsDNA, one strand shown
T1 sequence: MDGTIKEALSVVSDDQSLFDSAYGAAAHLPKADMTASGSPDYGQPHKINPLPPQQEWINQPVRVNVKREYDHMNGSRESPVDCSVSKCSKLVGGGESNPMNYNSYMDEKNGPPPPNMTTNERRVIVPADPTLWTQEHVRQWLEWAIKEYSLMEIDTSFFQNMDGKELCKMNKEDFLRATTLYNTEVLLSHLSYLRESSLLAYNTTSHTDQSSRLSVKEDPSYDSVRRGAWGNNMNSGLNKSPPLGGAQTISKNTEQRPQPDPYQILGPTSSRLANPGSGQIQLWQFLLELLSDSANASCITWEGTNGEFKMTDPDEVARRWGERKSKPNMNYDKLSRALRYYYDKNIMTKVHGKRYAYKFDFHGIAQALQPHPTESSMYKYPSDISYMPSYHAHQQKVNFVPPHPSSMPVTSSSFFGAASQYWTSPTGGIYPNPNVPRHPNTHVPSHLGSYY
Method in brief: (§1)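 Beads coated with glutathione captured GST-fused human transcription factors that had been expressed in yeast, and the factors were then given DNA barcodes and pooled with a tag-only sample. The pools were incubated with 200 nmole of a random double-stranded 16-mer DNA library in Tris/NaCl/DTT/glycerol buffer for 30 min at room temperature, washed, crosslinked with 0.1% formaldehyde and proximity-ligated with BsaI/T4 ligase at 37 °C for 1 h. PCR amplification and Illumina NextSeq500 sequencing came last. Binding signal is each hexamer's read frequency for a factor divided by its frequency for the tag-only sample.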

ELK1 = molecular target: T2, ELK1 (Homo sapiens, UniProt P19419 1-428); settings: protein: recombinant; tags: N-terminal GST; dsDNA, one strand shown
T2 sequence: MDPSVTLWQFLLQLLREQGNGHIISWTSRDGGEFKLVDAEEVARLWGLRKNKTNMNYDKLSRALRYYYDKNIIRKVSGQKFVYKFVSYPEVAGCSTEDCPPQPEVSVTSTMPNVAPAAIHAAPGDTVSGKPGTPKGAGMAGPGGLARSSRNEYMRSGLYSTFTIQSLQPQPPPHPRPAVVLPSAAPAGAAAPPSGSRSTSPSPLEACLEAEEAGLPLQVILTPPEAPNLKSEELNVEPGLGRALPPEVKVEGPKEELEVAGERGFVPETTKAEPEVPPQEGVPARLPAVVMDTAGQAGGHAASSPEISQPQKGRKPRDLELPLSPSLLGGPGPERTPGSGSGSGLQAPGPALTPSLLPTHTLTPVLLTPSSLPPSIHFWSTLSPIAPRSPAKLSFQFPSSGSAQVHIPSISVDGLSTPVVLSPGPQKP
Method in brief: as §1

GABPA = molecular target: T3, GABPA (Homo sapiens, UniProt Q06546 1-454); settings: protein: recombinant; tags: N-terminal GST; dsDNA, one strand shown
T3 sequence: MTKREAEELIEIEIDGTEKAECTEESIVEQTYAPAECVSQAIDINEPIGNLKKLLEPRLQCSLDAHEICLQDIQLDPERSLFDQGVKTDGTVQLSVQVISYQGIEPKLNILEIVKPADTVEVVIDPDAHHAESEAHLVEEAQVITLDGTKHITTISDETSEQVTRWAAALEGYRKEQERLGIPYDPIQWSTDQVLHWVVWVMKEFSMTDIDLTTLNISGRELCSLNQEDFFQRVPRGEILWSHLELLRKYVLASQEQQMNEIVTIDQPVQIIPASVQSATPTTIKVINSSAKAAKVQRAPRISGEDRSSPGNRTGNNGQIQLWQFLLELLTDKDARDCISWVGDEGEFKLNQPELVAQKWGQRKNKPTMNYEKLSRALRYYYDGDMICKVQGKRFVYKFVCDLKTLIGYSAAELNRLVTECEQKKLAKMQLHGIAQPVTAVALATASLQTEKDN
Method in brief: as §1

ERG = molecular target: T4, ERG (Homo sapiens, UniProt P11308 1-479); settings: protein: recombinant; tags: N-terminal GST; dsDNA, one strand shown
T4 sequence: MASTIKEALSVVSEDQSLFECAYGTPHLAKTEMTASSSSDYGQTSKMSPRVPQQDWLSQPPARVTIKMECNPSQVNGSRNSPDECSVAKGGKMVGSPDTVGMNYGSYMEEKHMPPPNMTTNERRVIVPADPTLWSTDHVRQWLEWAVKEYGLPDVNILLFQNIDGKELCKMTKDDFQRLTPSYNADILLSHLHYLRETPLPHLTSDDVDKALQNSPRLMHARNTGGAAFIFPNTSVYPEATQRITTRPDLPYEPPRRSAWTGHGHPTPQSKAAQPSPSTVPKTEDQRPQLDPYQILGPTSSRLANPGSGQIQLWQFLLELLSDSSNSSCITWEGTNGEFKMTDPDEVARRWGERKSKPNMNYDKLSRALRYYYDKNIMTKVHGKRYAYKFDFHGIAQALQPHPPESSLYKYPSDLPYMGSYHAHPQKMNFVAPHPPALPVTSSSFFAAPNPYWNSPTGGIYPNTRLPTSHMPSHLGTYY
Method in brief: as §1

ELF1 = ELF1 (Homo sapiens, UniProt P32519 1-619); settings: protein: recombinant; tags: N-terminal GST; dsDNA, one strand shown
Method in brief: as §1

EHF = molecular target: T5, EHF (Homo sapiens, UniProt Q9NZC4 1-300); settings: protein: recombinant; tags: N-terminal GST; dsDNA, one strand shown
T5 sequence: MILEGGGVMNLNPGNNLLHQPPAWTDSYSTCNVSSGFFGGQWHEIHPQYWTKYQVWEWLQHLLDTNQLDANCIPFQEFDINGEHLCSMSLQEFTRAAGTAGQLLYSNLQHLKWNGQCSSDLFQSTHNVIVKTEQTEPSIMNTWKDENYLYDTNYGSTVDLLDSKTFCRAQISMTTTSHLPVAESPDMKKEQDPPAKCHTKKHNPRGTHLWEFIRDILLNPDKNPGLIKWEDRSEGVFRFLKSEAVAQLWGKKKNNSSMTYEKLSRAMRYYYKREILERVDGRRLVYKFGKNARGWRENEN
Method in brief: as §1

SPI1 = SPI1 (Homo sapiens, UniProt P17947 1-270); settings: protein: recombinant; tags: N-terminal GST; dsDNA, one strand shown
Method in brief: as §1

SPIB = SPIB (Homo sapiens, UniProt Q01892 1-262); settings: protein: recombinant; tags: N-terminal GST; dsDNA, one strand shown
Method in brief: as §1

ELK3 = molecular target: T6, ELK3 (Homo sapiens, UniProt P41970 1-407); settings: protein: recombinant; tags: N-terminal GST; dsDNA, one strand shown
T6 sequence: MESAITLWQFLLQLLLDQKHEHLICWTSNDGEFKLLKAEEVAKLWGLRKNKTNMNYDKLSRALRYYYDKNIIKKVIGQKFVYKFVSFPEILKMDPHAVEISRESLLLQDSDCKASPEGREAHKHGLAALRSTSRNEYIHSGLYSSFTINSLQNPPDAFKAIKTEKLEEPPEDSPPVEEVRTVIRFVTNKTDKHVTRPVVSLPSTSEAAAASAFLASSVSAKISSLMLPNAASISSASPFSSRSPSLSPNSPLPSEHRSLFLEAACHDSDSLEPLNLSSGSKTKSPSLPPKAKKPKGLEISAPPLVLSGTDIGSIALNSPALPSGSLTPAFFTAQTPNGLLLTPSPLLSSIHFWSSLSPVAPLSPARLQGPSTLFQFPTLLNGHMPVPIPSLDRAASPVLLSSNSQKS
Method in brief: as §1

FEV = molecular target: T7, FEV (Homo sapiens, UniProt Q99581 1-238); settings: protein: recombinant; tags: N-terminal GST; dsDNA, one strand shown
T7 sequence: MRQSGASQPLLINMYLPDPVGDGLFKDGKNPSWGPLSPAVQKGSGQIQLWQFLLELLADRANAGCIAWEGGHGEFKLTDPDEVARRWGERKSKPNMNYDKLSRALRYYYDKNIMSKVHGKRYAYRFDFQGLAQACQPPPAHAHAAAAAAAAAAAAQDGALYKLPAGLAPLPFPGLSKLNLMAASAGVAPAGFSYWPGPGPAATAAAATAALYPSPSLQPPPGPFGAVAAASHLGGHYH
Method in brief: as §1

ETV5 = ETV5 (Homo sapiens, UniProt P41161 1-510); settings: protein: recombinant; tags: N-terminal GST; dsDNA, one strand shown
Method in brief: as §1

HSF1 = HSF1 (Homo sapiens, UniProt Q00613 1-529); settings: protein: recombinant; tags: N-terminal GST; chain copies: 3; dsDNA, one strand shown
Method in brief: as §1

SPIC = molecular target: T8, SPIC (Homo sapiens, UniProt Q8N5J4 1-248); settings: protein: recombinant; tags: N-terminal GST; dsDNA, one strand shown
T8 sequence: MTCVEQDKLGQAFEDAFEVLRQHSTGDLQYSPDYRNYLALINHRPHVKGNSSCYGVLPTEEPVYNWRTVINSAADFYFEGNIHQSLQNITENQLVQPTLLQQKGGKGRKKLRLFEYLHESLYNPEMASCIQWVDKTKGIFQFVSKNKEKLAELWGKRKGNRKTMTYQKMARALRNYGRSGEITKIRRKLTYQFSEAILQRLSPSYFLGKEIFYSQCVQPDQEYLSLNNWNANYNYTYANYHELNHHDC
Method in brief: as §1

ELF4 = ELF4 (Homo sapiens, UniProt Q99607 1-663); settings: protein: recombinant; tags: N-terminal GST; dsDNA, one strand shown
Method in brief: as §1

ELK4 = molecular target: T9, ELK4 (Homo sapiens, UniProt P28324-2 1-405); settings: protein: recombinant; tags: N-terminal GST; dsDNA, one strand shown
T9 sequence: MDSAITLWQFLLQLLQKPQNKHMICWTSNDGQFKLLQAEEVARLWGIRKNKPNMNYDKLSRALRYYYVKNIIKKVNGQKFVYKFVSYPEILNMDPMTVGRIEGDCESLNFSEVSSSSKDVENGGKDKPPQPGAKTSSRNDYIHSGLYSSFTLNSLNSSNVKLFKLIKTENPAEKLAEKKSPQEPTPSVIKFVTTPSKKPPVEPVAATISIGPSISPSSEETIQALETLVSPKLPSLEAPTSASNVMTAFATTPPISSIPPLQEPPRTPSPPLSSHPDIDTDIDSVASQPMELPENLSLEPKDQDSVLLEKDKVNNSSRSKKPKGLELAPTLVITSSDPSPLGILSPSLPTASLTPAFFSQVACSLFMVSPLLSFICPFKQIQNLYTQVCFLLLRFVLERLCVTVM
Method in brief: as §1

ETV2 = molecular target: T10, ETV2 (Homo sapiens, UniProt O00321 1-342); settings: protein: recombinant; tags: N-terminal GST; dsDNA, one strand shown
T10 sequence: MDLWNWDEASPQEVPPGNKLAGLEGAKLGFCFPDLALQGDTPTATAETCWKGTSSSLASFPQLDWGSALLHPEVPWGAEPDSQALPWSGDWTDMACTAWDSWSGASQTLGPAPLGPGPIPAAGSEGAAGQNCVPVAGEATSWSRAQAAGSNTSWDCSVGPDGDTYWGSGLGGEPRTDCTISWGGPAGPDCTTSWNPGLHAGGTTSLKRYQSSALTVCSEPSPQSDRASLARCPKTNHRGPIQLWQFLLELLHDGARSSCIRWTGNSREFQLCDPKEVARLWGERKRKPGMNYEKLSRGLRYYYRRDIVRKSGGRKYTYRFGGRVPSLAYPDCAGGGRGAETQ
Method in brief: as §1

ELF3 = molecular target: T11, ELF3 (Homo sapiens, UniProt P78545 1-371); settings: protein: recombinant; tags: N-terminal GST; dsDNA, one strand shown
T11 sequence: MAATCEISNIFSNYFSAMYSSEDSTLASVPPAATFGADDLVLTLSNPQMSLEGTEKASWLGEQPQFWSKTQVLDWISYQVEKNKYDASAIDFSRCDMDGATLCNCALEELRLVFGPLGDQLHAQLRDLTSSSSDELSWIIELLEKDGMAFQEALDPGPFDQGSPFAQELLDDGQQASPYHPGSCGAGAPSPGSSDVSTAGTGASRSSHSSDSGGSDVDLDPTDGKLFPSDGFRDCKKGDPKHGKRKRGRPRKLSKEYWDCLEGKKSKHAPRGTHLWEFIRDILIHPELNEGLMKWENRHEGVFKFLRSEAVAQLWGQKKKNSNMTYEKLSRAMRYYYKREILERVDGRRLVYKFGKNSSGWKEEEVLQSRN
Method in brief: as §1

CRX = CRX (Homo sapiens, UniProt O43186 1-299); settings: protein: recombinant; tags: N-terminal GST; dsDNA, one strand shown
Method in brief: as §1

ETV1 = ETV1 (Homo sapiens, UniProt P50549 1-477); settings: protein: recombinant; tags: N-terminal GST; dsDNA, one strand shown
Method in brief: as §1

CRX, sequence (O43186 whole entry): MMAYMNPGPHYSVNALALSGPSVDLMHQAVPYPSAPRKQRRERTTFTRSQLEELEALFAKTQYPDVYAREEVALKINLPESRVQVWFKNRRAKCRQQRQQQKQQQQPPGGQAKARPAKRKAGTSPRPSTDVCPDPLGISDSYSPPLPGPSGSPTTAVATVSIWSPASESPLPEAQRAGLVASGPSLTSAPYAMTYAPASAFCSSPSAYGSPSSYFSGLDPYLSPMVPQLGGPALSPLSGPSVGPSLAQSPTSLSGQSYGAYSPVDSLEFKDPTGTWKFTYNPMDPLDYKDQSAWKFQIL
ETV1, sequence (P50549 whole entry): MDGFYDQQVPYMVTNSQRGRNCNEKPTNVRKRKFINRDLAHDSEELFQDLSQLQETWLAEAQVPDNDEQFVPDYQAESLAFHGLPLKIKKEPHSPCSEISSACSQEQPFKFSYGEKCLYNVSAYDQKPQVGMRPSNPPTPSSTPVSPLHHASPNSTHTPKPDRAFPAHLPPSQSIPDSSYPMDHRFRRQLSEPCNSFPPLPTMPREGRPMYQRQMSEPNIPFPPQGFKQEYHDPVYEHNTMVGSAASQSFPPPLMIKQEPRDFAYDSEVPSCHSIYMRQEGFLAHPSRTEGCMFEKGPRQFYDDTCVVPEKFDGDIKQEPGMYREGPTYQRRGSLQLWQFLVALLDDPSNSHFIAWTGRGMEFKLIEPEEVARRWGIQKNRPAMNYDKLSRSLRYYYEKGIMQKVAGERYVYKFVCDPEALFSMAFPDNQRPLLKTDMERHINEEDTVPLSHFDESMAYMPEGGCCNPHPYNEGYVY
HSF1, sequence (Q00613 whole entry): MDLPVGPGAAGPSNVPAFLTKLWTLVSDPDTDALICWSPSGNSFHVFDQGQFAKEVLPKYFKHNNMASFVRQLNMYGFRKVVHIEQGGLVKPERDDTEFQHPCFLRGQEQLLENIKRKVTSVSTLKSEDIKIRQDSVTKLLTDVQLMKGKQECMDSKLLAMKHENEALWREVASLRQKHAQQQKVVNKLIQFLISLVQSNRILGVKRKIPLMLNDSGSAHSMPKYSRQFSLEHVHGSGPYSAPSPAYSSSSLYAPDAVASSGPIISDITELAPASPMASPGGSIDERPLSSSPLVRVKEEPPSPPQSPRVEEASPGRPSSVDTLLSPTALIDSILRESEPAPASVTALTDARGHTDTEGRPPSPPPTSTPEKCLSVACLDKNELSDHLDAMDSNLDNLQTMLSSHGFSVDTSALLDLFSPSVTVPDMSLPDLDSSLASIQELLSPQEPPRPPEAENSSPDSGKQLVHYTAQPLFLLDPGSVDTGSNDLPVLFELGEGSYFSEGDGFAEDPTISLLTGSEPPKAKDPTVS
ELF1, sequence (P32519 whole entry): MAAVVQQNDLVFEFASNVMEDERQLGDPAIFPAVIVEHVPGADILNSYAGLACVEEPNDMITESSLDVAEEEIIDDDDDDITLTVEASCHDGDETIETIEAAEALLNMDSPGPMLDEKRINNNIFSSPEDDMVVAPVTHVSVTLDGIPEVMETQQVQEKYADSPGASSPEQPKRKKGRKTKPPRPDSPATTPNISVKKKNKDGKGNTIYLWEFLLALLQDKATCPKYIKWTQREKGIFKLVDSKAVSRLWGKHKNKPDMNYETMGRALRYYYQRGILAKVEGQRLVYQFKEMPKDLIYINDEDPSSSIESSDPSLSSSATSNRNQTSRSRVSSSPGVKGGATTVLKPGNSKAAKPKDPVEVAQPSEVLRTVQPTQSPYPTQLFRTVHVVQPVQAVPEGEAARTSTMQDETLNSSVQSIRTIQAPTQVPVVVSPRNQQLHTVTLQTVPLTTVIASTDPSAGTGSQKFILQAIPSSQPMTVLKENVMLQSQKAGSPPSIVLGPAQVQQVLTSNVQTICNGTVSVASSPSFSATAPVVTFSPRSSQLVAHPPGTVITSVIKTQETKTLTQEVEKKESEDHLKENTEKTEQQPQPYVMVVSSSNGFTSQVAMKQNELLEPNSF
SPIB, sequence (Q01892 whole entry): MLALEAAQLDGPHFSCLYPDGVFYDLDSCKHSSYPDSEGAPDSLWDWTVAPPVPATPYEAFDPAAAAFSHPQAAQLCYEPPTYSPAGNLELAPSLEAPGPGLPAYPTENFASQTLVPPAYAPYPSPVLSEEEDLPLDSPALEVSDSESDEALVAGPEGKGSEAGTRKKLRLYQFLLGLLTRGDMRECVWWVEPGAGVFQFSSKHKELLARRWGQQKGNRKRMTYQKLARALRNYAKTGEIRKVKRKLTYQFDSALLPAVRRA
ELF4, sequence (Q99607 whole entry): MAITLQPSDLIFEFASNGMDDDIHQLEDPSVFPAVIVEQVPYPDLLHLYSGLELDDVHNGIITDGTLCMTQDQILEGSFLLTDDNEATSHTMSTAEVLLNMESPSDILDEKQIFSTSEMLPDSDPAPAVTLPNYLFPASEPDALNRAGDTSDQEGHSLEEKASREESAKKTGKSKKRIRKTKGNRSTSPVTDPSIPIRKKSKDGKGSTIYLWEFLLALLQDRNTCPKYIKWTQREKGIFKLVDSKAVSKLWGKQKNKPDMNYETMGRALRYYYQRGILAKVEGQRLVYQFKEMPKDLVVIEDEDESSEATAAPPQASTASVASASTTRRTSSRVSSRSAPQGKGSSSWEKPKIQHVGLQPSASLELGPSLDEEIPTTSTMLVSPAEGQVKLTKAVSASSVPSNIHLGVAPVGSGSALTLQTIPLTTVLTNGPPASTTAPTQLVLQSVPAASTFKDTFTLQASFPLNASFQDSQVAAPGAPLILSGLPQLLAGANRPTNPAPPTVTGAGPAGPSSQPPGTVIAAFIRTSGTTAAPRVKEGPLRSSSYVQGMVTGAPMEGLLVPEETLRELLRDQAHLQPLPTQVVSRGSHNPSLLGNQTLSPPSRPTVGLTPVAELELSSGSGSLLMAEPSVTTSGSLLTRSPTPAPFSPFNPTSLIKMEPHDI
ETV5, sequence (P41161 whole entry): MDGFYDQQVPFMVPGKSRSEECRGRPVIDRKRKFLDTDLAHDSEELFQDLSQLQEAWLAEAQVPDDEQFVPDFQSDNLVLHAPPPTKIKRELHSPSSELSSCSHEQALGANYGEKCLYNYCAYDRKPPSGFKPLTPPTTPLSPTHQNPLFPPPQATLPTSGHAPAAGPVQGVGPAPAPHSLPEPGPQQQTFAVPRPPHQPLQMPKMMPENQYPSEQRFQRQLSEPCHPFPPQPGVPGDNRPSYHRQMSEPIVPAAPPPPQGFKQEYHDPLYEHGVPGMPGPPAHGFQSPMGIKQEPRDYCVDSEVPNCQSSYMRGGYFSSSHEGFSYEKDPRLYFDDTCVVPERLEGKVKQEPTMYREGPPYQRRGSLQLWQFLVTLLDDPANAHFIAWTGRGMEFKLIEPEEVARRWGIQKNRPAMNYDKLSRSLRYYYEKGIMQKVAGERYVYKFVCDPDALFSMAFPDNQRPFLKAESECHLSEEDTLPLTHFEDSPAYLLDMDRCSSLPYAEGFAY

AGATTT
binding signal (FLI1): 1.12 fold enrichment (6-mer frequency, TF over GST control)
binding signal (ELK1): 1.14 fold enrichment (6-mer frequency, TF over GST control)
binding signal (GABPA): 1.08 fold enrichment (6-mer frequency, TF over GST control)
binding signal (ERG): 1.21 fold enrichment (6-mer frequency, TF over GST control)
binding signal (ELF1): 1.11 fold enrichment (6-mer frequency, TF over GST control)
binding signal (EHF): 1.2 fold enrichment (6-mer frequency, TF over GST control)
binding signal (SPI1): 1.13 fold enrichment (6-mer frequency, TF over GST control)
binding signal (SPIB): 1.09 fold enrichment (6-mer frequency, TF over GST control)
binding signal (ELK3): 1.01 fold enrichment (6-mer frequency, TF over GST control)
binding signal (FEV): 1.16 fold enrichment (6-mer frequency, TF over GST control)
binding signal (ETV5): 1.2 fold enrichment (6-mer frequency, TF over GST control)
binding signal (HSF1): 1.75 fold enrichment (6-mer frequency, TF over GST control)
binding signal (SPIC): 1.06 fold enrichment (6-mer frequency, TF over GST control)
binding signal (ELF4): 1.16 fold enrichment (6-mer frequency, TF over GST control)
binding signal (ELK4): 1.25 fold enrichment (6-mer frequency, TF over GST control)
binding signal (ETV2): 1.05 fold enrichment (6-mer frequency, TF over GST control)
binding signal (ELF3): 1.21 fold enrichment (6-mer frequency, TF over GST control)
binding signal (CRX): 1.84 fold enrichment (6-mer frequency, TF over GST control)
binding signal (ETV1): 1.15 fold enrichment (6-mer frequency, TF over GST control)
